# Out of some 320,000 compounds screened, about 2,100 (0.66%) were called active. Roughly 53% stayed inconclusive and do not appear here. The call rests on the fitted dose curve; in most records, active means well fitted inhibition curve with a large enough effect in the signal ratio, with a control signal flat (not every such curve was filed as active); inconclusive means small, poorly fitted or top-dose-only effect, or effect the other way, or a change in a side signal; inactive means flat fitted curve, though single readings scatter; the % refers to the signal ratio. This excerpt belongs to a sample that is enriched for actives.
# Assay: qHTS Assay for Lipid Storage Modulators in Drosophila S3 Cells;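 on cell number change: cells counted by Cell Tracker Red CMTPX staining in the red channel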; on lipid storage change, negative = inhibition: on the % scale 0 is the no-effect control and ±100 the full control effect
# Details: BODIPY lipid droplet fluorescence, 18-24 h, cells fed with added oleic acid; cell number change: measured here: cell count max response; series mostly up to 46.1 µM; lipid storage change, negative = inhibition: at the top concentration
# In short: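 Drosophila S3 cells got compounds at several concentrations plus oleic acid (400 uM solution). Laser-scanning cytometry with 488 nm excitation read lipid droplets at 500-530 nm and cells at 575-640 nm. Percent activity was relative to 20 uM Triacsin C.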
# Potency means the concentration at half of the fitted maximal effect.
SMILES,outcome,cell number change [%],"lipid storage change, negative = inhibition",Potency
NS(=O)(=O)c1ccc(N=Nc2c(O)c(C(=O)O)cc3ccccc23)cc1,–,-8.07,-1.28% (inactive),–
Cc1cccc(-c2nnc(SCC(=O)O)n2Cc2ccccc2)c1,–,-0.739,6.73% (inactive),–
Cc1ccc(OCC(=O)n2cnnc2N)c(C)c1,–,-14.9,16.4% (inactive),–
O=C(NC(=O)c1c(Cl)cccc1Cl)Nc1ccc(Oc2cccnc2)nc1,–,1.56,8.04% (inactive),–
CCCCCOc1ccc(/C=C/C(=O)NCCc2nc3ccccc3[nH]2)cc1OC,–,-28.6,–,13 µM (active)
COC(=O)c1c(NC(=O)CN2C(=O)NC3(CCC(C)CC3)C2=O)sc2c1CCC2 (configuration not stated),–,-11.8,20.5% (inactive),–
O=C(NC(CCl)c1ccccc1)c1ccc(Cl)cc1 (configuration not stated),–,13.4,1.15% (inactive),–
CC(C)Oc1cccc(C(=O)C2CCCN(C(=O)c3ccsc3)C2)c1 (configuration not stated),–,-18.6,–,18.4 µM (active)
Cc1onc(-c2ccccc2)c1C(=O)N/N=C/c1ccc(Br)cc1,–,8.96,24.8% (inactive),–
COC(=O)C(Cc1ccccc1)NC(=O)CNC(=O)c1sc2ccccc2c1Cl (configuration not stated),–,-4.58,–,1.84 µM (active)
NC(=NC(=O)c1ccc(OCC(F)(F)F)nc1)c1ccc(Cl)cc1,–,-16.5,-1.51% (inactive),–
CN1/C(=C\C=N\NC(=O)c2ccc(O)cc2)C(C)(C)c2ccccc21,–,-19.2,–,2.31 µM (active)
Cc1nc2cc(NC(=O)C3COc4ccccc4O3)ccc2s1 (configuration not stated),–,3.18,0.94% (inactive),–
O=C1NCCN(Cc2ccc(Cl)c(F)c2)C1CC(=O)N1CCCCO1 (configuration not stated),–,5.73,7.12% (inactive),–
Cc1ccc(CC(=O)N2CCN(c3ccc([N+](=O)[O-])cc3)CC2)cc1,–,10.2,–,7.31 µM (active)
CCOc1ccc(C=NC23CN4CN(CN(C4)C2)C3)cc1,–,8.43,-12.4% (inactive),–
CCCCn1nc2cc(C(=O)NCc3ccc(OC)cc3)ccc2c1OCC,–,-2.9,-10.4% (inactive),–
O=C(O)CC(Cc1ccc(Br)cc1)C(=O)O (configuration not stated),–,-24.7,26.3% (inactive),–
C=CCn1c(CCNC(=O)c2ccco2)nc2ccccc21,–,8.97,-5.61% (inactive),–
Cc1ccc(NC(=O)C2CCN(S(C)(=O)=O)CC2)cc1C,–,–,–,6.51 µM (active)
O=C(COC(=O)c1cccs1)Nc1ccccc1Cl,–,2.94,–,16.4 µM (active)
CC(C)c1ccc2c(c1)[C@H]1OCC[C@H]1[C@@H](c1cccs1)N2,–,-7.55,21% (inactive),–
CCOC(=O)CSc1nc(=O)n2ccccc2n1,–,-9.97,-14.6% (inactive),–

SMILES,outcome,cell number change [%],"lipid storage change, negative = inhibition",Potency
O=C(COC(=O)COc1ccc2c(c1)CCC2)Nc1ccccc1,–,-5.42,3.22% (inactive),–
O=S(=O)(CCc1nc2ccccc2s1)c1ccc(Cl)cc1,inactive,17.6,–,–
Cc1cc(C)c(NC(=O)CN2C(=O)CC(C)S(=O)(=O)c3ccccc32)c(C)c1 (configuration not stated),inactive,13.7,–,–
CC(=O)Nc1cccc(C(=O)/C=C/c2ccc[nH]2)c1,–,9.89,-0.805% (inactive),–
Cc1ccc(Sc2ncccc2[N+](=O)[O-])cc1,–,-12.8,-8.13% (inactive),–
COc1cc(CN(C(=S)NCC(=O)NC2CC2)C2CCCC2)cc(OC)c1OC,–,4.91,-7.95% (inactive),–
Cc1cc(=O)oc2cc(OCc3ccc(C(=O)OCC(=O)NC4CCS(=O)(=O)C4)cc3)ccc12 (configuration not stated),–,8.28,6.62% (inactive),–
CCCCOC(=O)C1C2C=CC3(CN(CCc4ccccc4)C(=O)C13)O2 (configuration not stated),inactive,-8.47,–,–
COc1ccc(-c2[nH]ncc2/C=N/NC(=O)c2ccc(Br)cc2)c(OC)c1,–,3.28,15.5% (inactive),–
Cc1cccc2c1N(CCCOc1ccccc1)C(=O)C2=O,–,4.6,-12.5% (inactive),–
CCCOc1ccccc1/C=C1\SC(N)=NC1=O,–,13.8,11.7% (inactive),–
C/C(=N\NC(=O)CC#N)c1ccc(Oc2ccccc2)cc1,–,6.12,6.93% (inactive),–
Cc1ccc(C)c(NC(=S)NCC(c2ccccc2)N(C)C)c1 (configuration not stated),inactive,–,–,–
Cc1cccc(CSC2=CS(=O)(=O)c3ccccc3N2)c1,–,2.06,1.8% (inactive),–
COC(=O)c1ccc(-n2c(C)ccc2-c2ccccc2)cc1,inactive,–,–,–
O=C(/C=C/N1CCN(Cc2ccccc2)CC1)C(F)(F)F,–,4.65,-0.119% [at 9.22 µM] (inactive),–
O=C(c1ccco1)N1CCN(S(=O)(=O)c2cccc([N+](=O)[O-])c2)CC1,–,-1.91,28.6% (inactive),–
O=C(CSc1ncnc2c1nnn2Cc1ccccc1)NC1CCCC1,–,-1.92,-19% (inactive),–
Cc1ccc(-c2ccccc2NC(=O)CS(=O)CC(=O)Nc2ccc(C)c(Cl)c2)o1 (configuration not stated),–,-13,–,23.1 µM (active)
Cc1cccc(N(NC(=O)C(C)(C)O)C(=O)c2ccccc2)c1,–,7.68,-3.6% (inactive),–
O=[N+]([O-])c1cc([N+](=O)[O-])c(Oc2c(F)ccc(F)c2F)cc1NN1CCCCC1,–,-0.599,27.8% (inactive),–
Nc1cc([N+](=O)[O-])ccc1O,–,-17.1,–,9.2 µM (active)

# Reference: PubChem BioAssay AID2685 (National Center for Advancing Translational Sciences (NCATS), 2010)
